The values below come from PubChem BioAssay (EPA / NIEHS).

Records with an inconclusive call do not appear. The source made the active and inactive calls. Rule for the calls: active = hit-call score of the fitted dose curve at least 0.9, where 1 is the maximum; inconclusive = response in the unintended direction; inactive = score below 0.9.

Sequence of Estrogen receptor (Homo sapiens) (P03372 whole entry, looked up, the tested form may be a part): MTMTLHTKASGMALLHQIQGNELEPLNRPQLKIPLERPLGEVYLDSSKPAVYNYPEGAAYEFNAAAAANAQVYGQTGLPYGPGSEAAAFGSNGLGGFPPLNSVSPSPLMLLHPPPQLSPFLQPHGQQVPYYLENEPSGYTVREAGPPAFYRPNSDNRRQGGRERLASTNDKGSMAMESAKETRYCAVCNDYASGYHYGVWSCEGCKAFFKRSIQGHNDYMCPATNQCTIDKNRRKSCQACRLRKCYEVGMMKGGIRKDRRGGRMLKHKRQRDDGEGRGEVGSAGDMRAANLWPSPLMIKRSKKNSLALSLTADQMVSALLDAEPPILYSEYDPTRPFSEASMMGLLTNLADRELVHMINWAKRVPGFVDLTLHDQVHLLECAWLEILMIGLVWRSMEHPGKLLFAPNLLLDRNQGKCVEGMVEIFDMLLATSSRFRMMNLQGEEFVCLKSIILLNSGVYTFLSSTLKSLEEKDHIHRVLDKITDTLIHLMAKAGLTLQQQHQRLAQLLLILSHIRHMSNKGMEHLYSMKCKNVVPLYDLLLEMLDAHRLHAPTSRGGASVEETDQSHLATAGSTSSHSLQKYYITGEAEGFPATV

The test concerns the target Estrogen receptor (Homo sapiens) (UniProt P03372). Nature of the test: ATG_ERa_TRANS: Attagene TRANS-FACTORIAL HepG2 Assay for human Estrogen Receptor alpha (ERa) (AID 2282970). As to conditions: HepG2 Attagene TRANS ERa GAL4 reporter, mRNA. The protocol:
ATG_TRANS is a cell-based, multiplexed-readout assay that uses HepG2, a human liver cell line, with measurements taken at 24 hours after chemical dosing in a 24-well plate.ATG_ERa_TRANS is one of 30 assay component(s) measured or calculated from the ATG_TRANS assay. It is designed to make measurements of mRNA induction, a form of inducible reporter, as detected with fluorescence intensity signals by Reverse transcription polymerase chain reaction (RT-PCR) and Capillary electrophoresis technology.Data from the assay component ATG_ERa_TRANS was analyzed into 1 assay endpoint. This assay endpoint, ATG_ERa_TRANS, was analyzed in the positive analysis fitting direction relative to DMSO as the negative control and baseline of activity. Using a type of inducible reporter, measures of mRNA for gain-of-signal activity can be used to understand the reporter gene at the transcription factor-level as they relate to the gene ESR1. Furthermore, this assay endpoint can be referred to as a primary readout, because this assay has produced multiple assay endpoints where this one serves a reporter gene function. To generalize the intended target to other relatable targets, this assay endpoint is annotated to the nuclear receptor intended target family, where the subfamily is steroidal.
Human liver HepG2 cells are transiently transfected with multiple reporter transcription units (MRTUs) in 6-well plates using FuGene 6 reagent (Roche; 3 ml FuGene/1 mg DNA). The MRTU constructs are regulated by a cis-regulating element (promoter). […] A major difference between the CIS and TRANS system is that in CIS activities of endogenous TFs are measured, whereas the TRANS assay evaluates changes in activities of exogenous, chimeric NR-Gal4 proteins. […] At the end of 24 hour incubation, total RNA was isolated using TriZol reagent (Invitrogen). The isolated RNA is then reverse-transcribed using oligo(dT) primer and Mo-MLV reverse transcriptase (Invitrogen) with DNAse I (Ambion) treatment for 30 min. The one-tenth of the produced cDNA was amplified by PCR using Taq DNA polymerase (Invitrogen) and two reporter sequence-specific primers. The PCR products were fluorescently labeled by primer extension with 6-arboxyfluorescein (6-FAM) 5'-labeled reporter sequence-specific primer (2 min at 95 C, 20 s at 68 C and 10 min at 72 C) and these products were digested with 5U of HpaI (New England Biolabs) for 2h at 37 C. […] The raw capillary electrophoresis data was processed using Attagraph software (Attagene).
Consider `CCOc1cc(C(C)(C)C)ccc1C1COC(c2c(F)cccc2F)=N1` (stereo not given), for which the result was inactive.
For the compound `COc1cc(Cl)c(OC)cc1Cl`, the compound was classed as inactive.
As for `O=P(O)(O)CCCl`, the compound was called inactive.
Consider `Cc1cc(C)nc(Nc2ccccc2)n1`, for which the result was inactive.
As usually defined, the AC50 is the concentration at which the activity in the assay is half-maximal. `CC(C)=CC1C(C(=O)OCc2coc(Cc3ccccc3)c2)C1(C)C` (stereo not given): the half-maximal activity concentration (AC50) is 19.6 µM (active).
For the compound `CC1(C)CCC(=Cc2ccc(Cl)cc2)C1(O)Cn1cncn1` (stereo not given), the call was inactive.
With `N#CN=C1SCCN1Cc1ccc(Cl)nc1`, the result was inactive.
For the compound `COP(=S)(OC)Oc1ccc([N+](=O)[O-])c(C)c1`, the AC50 was 17.9 µM (active).
In the case of `CCN(CC)c1nc(C)cc(OP(=S)(OC)OC)n1`, the half-maximal activity concentration (AC50) was 15.5 µM (active).
On to `CCNC(=O)NC(=O)C(C#N)=NOC`, for which the compound was called inactive.
Still for that read-out and setting: then `O=C1C2CC=CCC2C(=O)N1SC(Cl)(Cl)Cl` (stereo not given), with “inactive”; and `O=c1n(Cl)c(=O)n(Cl)c(=O)n1Cl`, with “inactive”.
Still for that read-out and setting: then `CNC(=O)N(C)c1nnc(C(C)(C)C)s1`, with “inactive”.
Still for that read-out and setting: then `O=C(O)c1c(Cl)ccc2cc(Cl)cnc12`, with “inactive”; and `Nc1c(Cl)c(F)nc(OCC(=O)O)c1Cl`, with “inactive”; and `COc1ccc(-c2ccccc2)cc1NNC(=O)OC(C)C`, with “inactive”.
`CSC(=O)c1c(C(F)F)nc(C(F)(F)F)c(C(=O)SC)c1CC(C)C`: the AC50 is 8.26 µM (active).
For `N#Cc1c(Cl)cccc1Cl`, the outcome was inactive.
For the compound `CCCCC(O)(Cn1cncn1)c1ccc(Cl)cc1Cl` (stereo not given), the AC50 is 16.9 µM (active).
Still for that read-out and setting: in the case of `Cc1c(COC(=O)[C@@H]2[C@H](/C=C(\Cl)C(F)(F)F)C2(C)C)cccc1-c1ccccc1` it was 14.9 µM (active).
Same read-out and setting: then `CC(C)(C)C(=O)C(Oc1ccc(Cl)cc1)n1cncn1` (stereo not given), with 18.5 µM (active).
For the compound `O=C(Nc1ccccc1-c1ccc(Cl)cc1)c1cccnc1Cl`, the compound was classed as inactive.
Same read-out and setting: then `CC(C)Oc1cccc(NC(=O)c2ccccc2C(F)(F)F)c1`, with “inactive”.
Take `N#Cc1c[nH]cc1-c1cccc2c1OC(F)(F)O2`: the half-maximal activity concentration (AC50) is 2.84 µM (active).
As for `CC(C)Nc1nc(Cl)nc(NC(C)C)n1`, the call was inactive.
Take `COC(=O)NC(=S)Nc1ccccc1NC(=S)NC(=O)OC`: the result was inactive.
The same measure, in the same setting: in the case of `CN=C=S` it was “inactive”.
As to `COC(=O)N(C(=O)N1CO[C@@]2(C(=O)OC)Cc3cc(Cl)ccc3C2=N1)c1ccc(OC(F)(F)F)cc1`, the call was inactive.
Turning to `COc1cc(OC)nc(NC(=O)NS(=O)(=O)c2ncccc2OCC(F)(F)F)n1`, the outcome was inactive.
Take `CC1(C)C(C(=O)OC(C#N)c2cccc(Oc3ccccc3)c2)C1(C)C` (stereo not given): the AC50 is 21.3 µM (active).
Consider `CN/C(=N\[N+](=O)[O-])NCc1cnc(Cl)s1`, for which the compound was classed as inactive.
In the case of `CC(C)C1(C)N=C(c2ncccc2C(=O)O)NC1=O` (stereo not given), the call was inactive.
Regarding `CCNP(=S)(OC)O/C(C)=C/C(=O)OC(C)C` (stereo not given), the AC50 is 31.9 µM (active).
On to `CCN(CC)C(=O)C(C)Oc1cccc2ccccc12` (stereo not given), for which the AC50 is 29.8 µM (active).
The same measure, in the same setting: then `CCOP(=O)(OCC)Oc1nc(Cl)c(Cl)cc1Cl`, with 50 µM (active).
Turning to `COC(=O)c1c(C(F)F)nc(C(F)(F)F)c(C2=NCCS2)c1CC(C)C`, the AC50 is 19.6 µM (active).
As to `CCCCOCN(C(=O)CCl)c1c(CC)cccc1CC`, the result was inactive.
Consider `CCOP(=S)(OCC)Oc1nc(Cl)n(C(C)C)n1`, for which the half-maximal activity concentration (AC50) was 29.9 µM (active).
Turning to `CCC(C)n1c(=O)[nH]c(C)c(Br)c1=O` (stereo not given), the call was inactive.
Regarding `CC1(C)C(C=C(Cl)Cl)C1C(=O)OC(C#N)c1cccc(Oc2ccccc2)c1` (stereo not given), the half-maximal activity concentration (AC50) was 19.7 µM (active).
